Consider 62 compounds from PubChem BioAssay AID624404 (Broad Institute, 2012).

Molecules are shown by their SMILES. The campaign covered roughly 1,800 compounds. About 710 (39%) were called active. Another 28% or so got no clear call; they are omitted.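 Rule for the calls: active = luciferase signal rise whose fitted curve crosses a set activity limit at or below the top valid tested dose; inconclusive = flat fit with 30 to 70% rise, or poor fit; inactive = signal falling, flat within 30%, or crossing above top dose.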 Only a sample is shown. Entries with a potency or affinity are not part of this list.

The nature of this test: luciferase activators in glycosylation-insensitive reporter cells, dose response, counter-screen for N-linked glycosylation inhibitor project, D54 LucT cells, luminescence, cherry pick (AID 624404). To be noted: D54 LucT luciferase reporter counterscreen, 24 h; series mostly up to 19.5 µM.
For `COc1cc2c(cc1OC)C(C)N(C(=O)Nc1ccccc1)CC2` (configuration not stated), the outcome was inactive. As for `COc1ccc(C(=O)/C=C/Sc2nc3ccccc3o2)cc1`, the entry is “inactive”; as for `COc1cc(/C=N/Nc2nc3c(c(=O)n(C)c(=O)n3C)n2Cc2ccccc2)ccc1OC(=O)c1ccco1`, “inactive”; as for `COc1ccc(CCn2c(Br)nc3c2c(=O)[nH]c(=O)n3C)cc1`, “inactive”. `COc1cc(C2CC(=O)N(c3ccc(C)cc3)C(=O)C2)cc(OC)c1OC`: the compound was called inactive. As for `CC(C)c1ccc(NC(=O)CN2C(=O)NC3(CCCCCCC3)C2=O)cc1`, the entry is “inactive”.

On to `CCN(CC)S(=O)(=O)c1cccc(NC(=O)CN2C(=O)NC3(CCC(C)CC3)C2=O)c1` (configuration not stated), for which the compound was classed as inactive. With `NC(=O)c1ccc2c(=O)n3c(-c4cc(Cl)c(N)c(Cl)c4)csc3nc2c1`, the compound was called inactive. As for `OCC1OC(n2cnc3c(=S)nc[nH]c32)CC1O` (configuration not stated), the entry is “inactive”; as for `Cc1cccn2c(=O)c3cc(C(=O)NC4CCCC4)n(C)c3nc12`, “inactive”; as for `Cc1cccn2c(=O)c3cc(C(=O)NC4CCCC4)c(=N)n(CC4CCCO4)c3nc12` (configuration not stated), “inactive”. The value for `Cc1cccn2c(=O)c3cc(C(=O)N4CCCCC4)sc3nc12` was “inactive”; that for `Cc1cccn2c(=O)c3cc(C(=O)NC4CCCC4)c(=N)n(CCc4ccccc4)c3nc12` was “inactive”; that for `CCN(CC)CCOc1ccc2c(c1)C(=NNC(=O)c1ccccn1)c1cc(OCCN(CC)CC)ccc1-2` was “inactive”.

Consider `O=C(CCl)Nc1ccc(Sc2ccc(NC(=O)CCl)cc2)cc1`, for which the result was inactive. As for `CC(C)Oc1ccc(C(=O)/C=C2/C(=O)Nc3ccccc32)cc1`, the entry is “inactive”; as for `CCc1ccc(NC(=O)Cn2c(=O)n(CCC(=O)NC3CCN(Cc4ccccc4)CC3)c(=O)c3ccccc32)cc1`, “inactive”; as for `Cc1[nH][nH]c(=O)c1C(c1ccc(-c2cccc(Cl)c2)o1)c1c(C)[nH][nH]c1=O`, “inactive”.

Turning to `Cc1[nH][nH]c(=O)c1C(c1ccc(-c2ccc(F)cc2)o1)c1c(C)[nH][nH]c1=O`, the compound was called inactive. The value for `CC1(C(=O)Nc2ccc(Cl)cc2)Cc2c(-c3ccc4c(c3)OCO4)ccnc2O1` (configuration not stated) was “inactive”; that for `CC1(C(=O)Nc2ccc3c(c2)OCO3)Cc2c(-c3ccc4c(c3)OCO4)ccnc2O1` (configuration not stated) was “inactive”; that for `CCOC(=O)c1cc2c(ccn2C)n1CC(=O)N1CCN(c2ccccc2)CC1` was “inactive”. As for `FC(F)(F)c1cccc(Sc2nc(-c3ccccc3)nnc2C(F)(F)F)c1`, the entry is “inactive”; as for `Nc1nonc1-c1nc2ccccc2n1CC(=O)N/N=C\c1ccc(-c2ccc(Cl)cc2)o1`, “inactive”; as for `COc1ccc(C(=O)/C=C/c2ccc(OC(=O)c3cc(OC)c(OC)c(OC)c3)cc2)cc1`, “inactive”.

For `COc1ccc(CCn2c(=N)c(S(=O)(=O)c3ccc(C)cc3)cc3c(=O)n4ccccc4nc32)cc1`, the compound was classed as inactive. The value for `N=c1c(C(=O)NCc2ccco2)cc2c(=O)n3ccccc3nc2n1CCc1ccccc1` was “inactive”.

With `Cc1ccc2nc3c(cc(C(N)=S)c(=N)n3CCCOC(C)C)c(=O)n2c1`, the call was inactive. The value for `CCOc1cc(/C=C/C(=O)c2ccc(C)cc2)ccc1OCC(=O)N(C)C` was “inactive”; that for `O=C(Nc1cccc(-n2cnnn2)c1)c1cc(Cl)ccc1Cl` was “inactive”. With `c1ccc(CN2CCC(Nc3nc(-c4cccnc4)nc4ccccc34)CC2)cc1`, the call was inactive. The value for `CCc1ccc(N2CC(C(=O)Nc3ccccc3N3CCCC3)CC2=O)cc1` (configuration not stated) was “inactive”. The value for `Cn1nc(-c2ccc(N3CCOCC3)c(NS(=O)(=O)c3ccccc3)c2)c2ccccc2c1=O` was “inactive”. As to `COc1ccc(N2CC(C(=O)Nc3cc(C(F)(F)F)ccc3N3CCCC3)CC2=O)c(OC)c1` (configuration not stated), the call was inactive. The value for `COc1ccc2nc3n(c(=O)c2c1)-c1cc2ccccc2cc1C(=O)NC3Cc1ccccc1` (configuration not stated) was “inactive”; that for `COc1cccc(/C=N/NC(=O)c2[nH]nc3c2CCc2ccccc2-3)c1` was “inactive”.

On to `Cc1ccc(C(c2cc(Cl)c3cccnc3c2O)N2CCN(C)CC2)cc1` (configuration not stated), for which the compound was classed as inactive. The value for `Cc1nc2c3cc(F)ccc3n(CCN3CCCCC3)c2s1` was “inactive”. The value for `COc1ccc(F)cc1C1=CC(=O)C[C@H](c2ccc3c(c2)OCO3)C1` was “inactive”. The value for `CN1C/C(=C\c2ccc(N3CCOCC3)cc2)C(=O)/C(=C/c2ccc(N3CCOCC3)cc2)C1` was “inactive”.

For the compound `COc1cc(-c2nc(-c3ccccc3)c(-c3cccs3)[nH]2)cc(OC)c1O`, the compound was classed as inactive. As for `Cc1noc(C)c1COc1ccccc1C(=O)N1CCN(c2cccc(C(F)(F)F)c2)CC1`, the entry is “inactive”; as for `CN(C)c1ccc(/C=C/c2cc[n+](C)c3ccccc23)cc1`, “inactive”. In the case of `COc1ccc(C2C(C(=O)Nc3cc(OC)c(OC)c(OC)c3)c3ccccc3C(=O)N2C)cc1` (configuration not stated), the compound was called inactive.

Turning to `Cn1cc(/C=N/n2cnc3scc(-c4ccc(Cl)cc4)c3c2=O)c2ccccc21`, the outcome was inactive. The value for `Cc1[nH][nH]c(=O)c1C(c1ccc(-c2ccc(Cl)c(Cl)c2)o1)c1c(C)[nH][nH]c1=O` was “inactive”.

Take `COc1cccc(OCC(O)CN2CCN(CCN3C(=O)c4cccc5cccc(c45)C3=O)CC2)c1` (configuration not stated): the compound was called inactive. The value for `Cc1ccccc1OCC(O)CN1CCN(CCN2C(=O)c3cccc4cccc(c34)C2=O)CC1` (configuration not stated) was “inactive”; that for `CC(C)CCN(C(=O)Cc1ccc(Cl)c(Cl)c1)c1c(N)n(Cc2ccccc2)c(=O)[nH]c1=O` was “inactive”; that for `CCN(CC)c1ccc(/C=C/c2cccc[n+]2C)c(OC)c1` was “inactive”. The value for `O=C(Cn1cnc2c(NCc3ccccc3)ncnc21)NCc1ccccc1` was “inactive”; that for `CC(=O)c1ccc(Nc2c3c(nc4ccccc24)CCCC3)cc1` was “inactive”. The value for `COc1ccc(Nc2nc(N3CCCC3)nc3ccccc23)c(OC)c1` was “inactive”; that for `CCOc1ccccc1C1CC(=O)Nc2cc3c(cc21)OCO3` (configuration not stated) was “inactive”; that for `Cc1ccc(C)c(N2CCN(c3cnn(-c4nc5ccccc5s4)c(=O)c3Cl)CC2)c1` was “inactive”. Regarding `CC(C)(C)c1ccc(C(=O)O/N=C(\N)Cc2cccs2)cc1`, the call was inactive. The value for `O=C(CCl)Nc1cn(-c2ccccc2)nc1-c1ccc(F)cc1` was “inactive”; that for `CC1=CC(C)[C@H](/C=N/n2c(=O)[nH]c3c([nH]c4ccc(Br)cc43)c2=O)C(C)C1` (some centres not stated) was “inactive”. As for `COc1ccc(-c2nn(C)c(=O)c3ccccc23)cc1NS(C)(=O)=O`, the entry is “inactive”; as for `CC=Cc1cc2c(c(=O)o1)C(=O)C(O)C(C)O2` (configuration not stated), “inactive”; as for `Cc1noc(C)c1COc1ccc(C(=O)NNC(=O)c2ccccc2F)cc1`, “inactive”.

For `Cc1ccc(OCCOC(=O)c2c(-c3ccccc3)noc2C)cc1`, the outcome was inactive.
